Laboratory results from PubChem BioAssay (NCATS).
Several values for one entry are separate records, joined by “and”; a condition that tells them apart may be missing. Identical values can stand only once. Inconclusive results are not listed. Activity calls are given as the source filed them. The call rests on the fitted dose curve; in most records, active means well fitted curve in the direction sought with a large enough effect; inconclusive means small, poorly fitted or top-dose-only effect, or another doubt; inactive means no such curve, though single readings can be large; an effect the other way counts as inactive or inconclusive.

Experiments:
[1] = qHTS of pediatric cancer cell lines to identify multiple opportunities for drug repurposing: Primary screen for U-2 OS cells (AID 1347096); further: nearly all actives have a fitted effect of over 50% in size
Outline: (§1)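 Cells (500-1,000/well) in growth media were settled 5 h at 37 degrees C, then given compounds for 48 h. Viability was read as CellTiter-Glo luminescence. Primary runs used MIPE at 11 points (0.78 nM-46 µM) and NPC at 8 points (0.59 nM-46 µM); follow-ups used 11 points.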

[2] = qHTS of pediatric cancer cell lines to identify multiple opportunities for drug repurposing: Primary screen for Saos-2 cells (AID 1347097); further: nearly all actives have a fitted effect of over 40% in size; further: potency means the concentration at half of the fitted maximal effect
Outline: (§2)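 Phenotypic viability qHTS, 48 h compound exposure, CellTiter-Glo luminescence read-out; multi-concentration dosing so that potency and efficacy derive directly from the primary screen's curves.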

[3] = qHTS of pediatric cancer cell lines to identify multiple opportunities for drug repurposing: Primary screen for NB1643 cells (AID 1347099); further: nearly all actives have a fitted effect of over 50% in size; further: potency means the concentration at half of the fitted maximal effect
Outline: as §2

[4] = qHTS of pediatric cancer cell lines to identify multiple opportunities for drug repurposing: Primary screen for control Hh wild type fibroblast cells (AID 1347106); further: nearly all actives have a fitted effect of over 55% in size; further: potency means the concentration at half of the fitted maximal effect
Outline: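 Viability after 48 h compound treatment at 37C, 500-1,000 cells/well, read as ATP luminescence with CellTiter-Glo. Primary screens used 11-point (MIPE, 0.78 nM-46 µM) or 8-point (NPC, 0.59 nM-46 µM) final concentrations; follow-up screens used 11-point dilutions.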

[5] = qHTS of pediatric cancer cell lines to identify multiple opportunities for drug repurposing: Primary screen for LAN-5 cells (AID 1347100); further: potency means the concentration at half of the fitted maximal effect
Outline: as §1

[6] = qHTS of pediatric cancer cell lines to identify multiple opportunities for drug repurposing: Primary screen for Rh18 cells (AID 1347102); further: nearly all actives have a fitted effect of over 65% in size; further: potency means the concentration at half of the fitted maximal effect
Outline: as §1

[7] = qHTS of pediatric cancer cell lines to identify multiple opportunities for drug repurposing: Primary screen for OHS-50 cells (AID 1347103); further: nearly all actives have a fitted effect of over 40% in size; further: potency means the concentration at half of the fitted maximal effect
Outline: (§3)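 Cells (500-1,000/well) rested 5 h, then received compounds for 48 h; metabolically active cells were measured by CellTiter-Glo luminescence. Final concentrations spanned up to 46 µM (MIPE, 11-point) or 0.59 nM-46 µM (NPC, 8-point) in primary screens, 11-point in follow-ups.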

[8] = qHTS of pediatric cancer cell lines to identify multiple opportunities for drug repurposing: Primary screen for RD cells (AID 1347104); further: nearly all actives have a fitted effect of over 55% in size; further: potency means the concentration at half of the fitted maximal effect
Outline: as §2

[9] = qHTS of pediatric cancer cell lines to identify multiple opportunities for drug repurposing: Primary screen for MG 63 (6-TG R) cells (AID 1347105); further: nearly all actives have a fitted effect of over 50% in size; further: potency means the concentration at half of the fitted maximal effect
Outline: as §2

[10] = qHTS of pediatric cancer cell lines to identify multiple opportunities for drug repurposing: Primary screen for Rh30 cells (AID 1347107); further: series mostly up to about 46 µM; nearly all actives have a fitted effect of over 75% in size
Outline: as §1

[11] = qHTS of pediatric cancer cell lines to identify multiple opportunities for drug repurposing: Primary screen for Rh41 cells (AID 1347108); further: nearly all actives have a fitted effect of over 70% in size; further: potency means the concentration at half of the fitted maximal effect
Outline: as §2

[12] = qHTS of pediatric cancer cell lines to identify multiple opportunities for drug repurposing: Primary screen for SK-N-SH cells (AID 1347098); further: nearly all actives have a fitted effect of over 65% in size; further: potency means the concentration at half of the fitted maximal effect
Outline: as §3

[13] = qHTS of pediatric cancer cell lines to identify multiple opportunities for drug repurposing: Primary screen for BT-12 cells (AID 1347101); further: nearly all actives have a fitted effect of over 25% in size; further: potency means the concentration at half of the fitted maximal effect
Outline: as §3

[14] = qHTS of pediatric cancer cell lines to identify multiple opportunities for drug repurposing: Confirmatory screen for A673 cells (AID 1347110);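 further: potency means the concentration at half of the fitted maximal effect; cells exposed to compound for 48 h before the viability read; nearly all actives have a fitted effect of over 65% in size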
Outline: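 Cells plated at 500-1,000/well were treated five hours later with multi-point dilutions up to 46 µM final. After two days, CellTiter-Glo was added and luminescence read.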

[15] = qHTS of pediatric cancer cell lines to identify multiple opportunities for drug repurposing: Confirmatory screen for LAN-5 cells (AID 1347113); further: nearly all actives have a fitted effect of over 65% in size; further: potency means the concentration at half of the fitted maximal effect
Outline: as §1

[16] = qHTS of pediatric cancer cell lines to identify multiple opportunities for drug repurposing: Confirmatory screen for DAOY cells (AID 1347114); further: nearly all actives have a fitted effect of over 65% in size
Outline: (§4)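 Viability measured as metabolically active cells via CellTiter-Glo luminescence following 48 hours of compound exposure, 11-point dilutions in confirmatory testing. 500-1,000 cells/well plated 5 hours before dosing; controls were DMSO and 2.3 µM bortezomib.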

[17] = qHTS of pediatric cancer cell lines to identify multiple opportunities for drug repurposing: Confirmatory screen for NB-EBc1 cells (AID 1347115);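 further: cells exposed to compound for 48 h before the viability read; nearly all actives have a fitted effect of over 45% in size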
Outline: as §1

[18] = qHTS of pediatric cancer cell lines to identify multiple opportunities for drug repurposing: Confirmatory screen for SJ-GBM2 cells (AID 1347116); further: nearly all actives have a fitted effect of over 60% in size
Outline: as §4

[19] = qHTS of pediatric cancer cell lines to identify multiple opportunities for drug repurposing: Confirmatory screen for NB1643 cells (AID 1347109); further: potency means the concentration at half of the fitted maximal effect; nearly all actives have a fitted effect of over 45% in size
Outline: as §1

Measured: Potency

CC(C)c1ccc2c(c1)c(SC(C)(C)C)c(CC(C)(C)C(=O)O)n2Cc1ccc(Cl)cc1
inactive: [1] | [4]
active: [2] 29.6 µM | [3] 16.6 µM

CNC[C@H](O)c1ccc(O)c(O)c1
inactive: [1] | [2] | [5] | [6] | [7] | [8] | [9] | [4] | [10] | [11]

Oc1ccc2ccccc2c1SSc1c(O)ccc2ccccc12
inactive: [1]
active: [3] 26.4 µM | [4] 23.5 µM

Nc1nc(N)c(N=O)c(OCC2CCCCC2)n1
inactive: [10]
active: [2] 18.7 µM | [12] 24.1 µM | [3] 18.7 µM | [6] 18.7 µM | [7] 15.3 µM | [9] 11.8 µM

CC1(C)NC(=O)N(c2ccc([N+](=O)[O-])c(C(F)(F)F)c2)C1=O
not listed: [12] | [13] | [14] | [15] | [16] | [17] | [18] | [19]
inactive: all other assays above

CCCCC(CC)COC(=O)C(C#N)=C(c1ccccc1)c1ccccc1 (stereo not drawn)
inactive: [1] | [2] | [6] | [9] | [10]
active: [7] 13.8 µM and 24.3 µM

Cc1cc2c(s1)Nc1ccccc1N=C2N1CCN(C)CC1
not listed: [4] | [12] | [14] | [15] | [16] | [17] | [18] | [19]
inactive: all other assays above

CC(C)c1nc(CN(C)C(=O)N[C@H](C(=O)N[C@@H](Cc2ccccc2)C[C@H](O)[C@H](Cc2ccccc2)NC(=O)OCc2cncs2)C(C)C)cs1
inactive: [1] | [2] | [13] | [8]

CCOC(=O)C1=C(O)C(=O)N(Cc2ccccc2)C1
not listed: [12] | [14] | [15] | [16] | [17] | [18] | [19]
inactive: all other assays above

O=C(NCC1CCCCN1)c1cc(OCC(F)(F)F)ccc1OCC(F)(F)F (stereo not drawn)
active: [14] 1.31 µM
not listed: [2] | [3] | [5] | [7] | [12] | [13] | [19]
inactive: all other assays above

CNC[C@@H](O)[C@@H](O)[C@H](O)[C@H](O)CO
not listed: [4] | [12] | [14] | [15] | [16] | [17] | [18] | [19]
inactive: all other assays above

COc1cc2c(N3CCN(C(=O)Nc4ccc(OC(C)C)cc4)CC3)ncnc2cc1OCCCN1CCCCC1
inactive: [1] | [9] | [10]
active: [12] 27.1 µM and 17.2 µM | [5] 18.7 µM | [13] 24.3 µM | [7] 27.3 µM and 19.5 µM | [8] 26.4 µM and 26.6 µM

Nc1nc(Cl)nc2c1ncn2[C@H]1C[C@H](O)[C@@H](CO)O1
inactive: [1] | [2] | [6] | [11] | [16]
active: [3] 1.05 µM | [5] 0.418 µM | [7] 15.3 µM | [9] 29.6 µM | [19] 2.08 µM | [14] 3.69 µM

Clc1ccc(C(Cn2ccnc2)OCc2ccsc2Cl)c(Cl)c1 (stereo not drawn)
inactive: [1] | [9] | [4] | [10] | [11] | [18]
active: [3] 11.9 µM | [6] 37.6 µM | [7] 24.3 µM | [19] 14.7 µM | [14] 20.8 µM | [15] 20.8 µM

CC(=O)O[C@H]1C(=O)[C@@]2(C)C([C@H](OC(=O)c3ccccc3)[C@]3(O)C[C@H](OC(=O)[C@H](O)[C@@H](NC(=O)c4ccccc4)c4ccccc4)C(C)=C1C3(C)C)[C@]1(OC(C)=O)CO[C@@H]1C[C@@H]2O (stereo partly drawn)
inactive: [1] | [12]
active: [5] 0.001 µM | [7] 0.001 µM | [11] 0.0042 µM | [14] 0.0147 µM

CC1(C)CCC(C)(C)c2cc(NC(=O)c3ccc(C(=O)O)cc3)ccc21
inactive: [1] | [12] | [5] | [13] | [6] | [8] | [9] | [4] | [10] | [11]

Clc1ccc(C(Cn2ccnc2)OCc2c(Cl)cccc2Cl)c(Cl)c1 (stereo not drawn)
active: [7] 19.5 µM and 24.3 µM
inactive: [1] | [6] | [9] | [4] | [10] | [11]

Cc1cc(O)c2c(c1)C(=O)c1cc(O)cc(O)c1C2=O
inactive: [1] | [2] | [5] | [13] | [6] | [7] | [8] | [9] | [4]

Cc1ccc(C(=O)c2cc(O)c(O)c([N+](=O)[O-])c2)cc1
inactive: [1] | [12] | [3] | [6] | [8] | [9] | [4] | [10] | [11]
